Measured values published in PubChem BioAssay.
Active and inactive are the calls of the source. The rule behind the calls is not given here.

Target: Pantothenate synthetase (Mycobacterium tuberculosis (strain ATCC 25618 / H37Rv)) (UniProt P9WIL5)
Assay: Coupled enzyme confirmation of inhibitors against recombinant Mtb PanC (AID 375);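 note: 0% = full reaction with vehicle and 100% = no enzyme background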
Details: coupled enzyme assay; at 10 µM, stronger effect = higher value

Sequence of Pantothenate synthetase (Mycobacterium tuberculosis (strain ATCC 25618 / H37Rv)) (P9WIL5 whole entry, looked up): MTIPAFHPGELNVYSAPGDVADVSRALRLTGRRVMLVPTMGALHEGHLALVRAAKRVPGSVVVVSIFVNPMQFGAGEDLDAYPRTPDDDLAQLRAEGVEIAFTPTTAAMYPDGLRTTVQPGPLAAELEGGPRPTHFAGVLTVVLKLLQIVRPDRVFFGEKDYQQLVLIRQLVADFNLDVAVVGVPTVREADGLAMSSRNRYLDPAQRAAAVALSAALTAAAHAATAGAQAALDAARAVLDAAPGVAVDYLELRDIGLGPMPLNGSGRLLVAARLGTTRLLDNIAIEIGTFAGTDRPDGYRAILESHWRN

| Structure (SMILES) | inhibition |
| --- | --- |
| CC1CCc2nn(CC(=O)Nc3ccc(F)cc3F)cc2C1 (stereo not given) | 5% (inactive) |
| Cc1cc(C)cc(-n2nnc(C(=O)NCc3ccco3)c2N)c1 | 0% (inactive) |
| N#CC1=C(N)Oc2n[nH]c(-c3ccncc3)c2C1c1ccsc1 (stereo not given) | 0% (inactive) |
| Cc1cc(NC(=O)NC(=O)c2cccc(OC(F)(F)C(F)F)c2)n[nH]1 | 3% (inactive) |
| CCCn1c(C)nc2c(c1=O)c1nc3ccccc3nc1n2CCc1ccccc1 | 4% (inactive) |
| O=C(OCn1nnc2ccccc2c1=O)C1CCN(S(=O)(=O)c2cccs2)CC1 | 0% (inactive) |
| O=c1cc(-c2ccccc2)[nH]c2nc3ccccc3n12 | 0% (inactive) |
| CC(C)C(c1nnnn1CC1CCCO1)N1CCN(Cc2ccc3c(c2)OCO3)CC1 (stereo not given) | 0% (inactive) |
| O=C(c1cnc2n(c1=O)CCS2)N1CCc2ccccc21 | 2% (inactive) |
| O=C(NCC(=O)N1CCC(N2CCCCC2)CC1)C1CCCCC1 | 3% (inactive) |
| N[C@@H](C(=O)N[C@@H]1C(=O)N2C(C(=O)O)=C(Cl)CS[C@H]12)c1ccccc1 | 2% (inactive) |
| CC(Sc1n[nH]c(=O)[nH]c1=O)C(=O)OCc1ccccc1 (stereo not given) | 2% (inactive) |
| CCC1CCCCN1C(=O)C1CC(c2cc(Cl)c(OC)cc2OC)=NO1 (stereo not given) | 1% (inactive) |
| Cn1cccc1Cc1nnc(SCC(=O)NCc2ccc(F)cc2)n1-c1ccc(F)cc1 | 2% (inactive) |
| CCOc1cc(C)c(Cl)cc1S(=O)(=O)N(C)C | 5% (inactive) |
| Cn1c(=O)[nH]c(=O)c2c1ncn2CCN1CCOCC1 | 0% (inactive) |
| C=CCSc1n[nH]c(-c2ccc(OC)cc2)n1 | 0% (inactive) |
| Cc1cnc(C(=O)OCC(=O)Nc2ccc(Oc3ccccc3)cc2)cn1 | 0% (inactive) |
| Cc1ccc2nc(SC(C)C(=O)N3CCCC3)[nH]c2c1 (stereo not given) | 2% (inactive) |
| Cc1cccc(N2CCN(C(=O)c3ccc(NS(=O)(=O)c4c(C)noc4C)cc3)CC2)c1C | 0% (inactive) |

| Structure (SMILES) | inhibition |
| --- | --- |
| COc1ccc(S(=O)(=O)Cc2ccc(C(=O)N3CCN(Cc4ccccc4)CC3)o2)cc1 | 0% (inactive) |
| Clc1ccccc1OCCCCn1ccnc1 | 0% (inactive) |
| COc1cc(S(=O)(=O)N(C)C)ccc1F | 1% (inactive) |
| COc1ccc(CCNC(=O)CSc2nnc(CNc3ccc(Cl)cc3)o2)cc1OC | 0% (inactive) |
| CCn1ncc(Cl)c1C(=O)Nc1ccncc1 | 3% (inactive) |
| Cc1nn(-c2ccccc2)c2c1C(O)n1c(nc3ccccc31)S2 (stereo not given) | 2% (inactive) |
| CCOc1ccccc1OCCn1nnc2ccccc21 | 4% (inactive) |
| O=C(COc1ccccc1)N1CCN(C(=O)c2cccc(F)c2)CC1 | 1% (inactive) |
| NC(=O)c1cc(-c2ccccc2)nc(N2CCOCC2)n1 | 0% (inactive) |
| CS(=O)(=O)N(CC(=O)N1CCN(c2cccc(Cl)c2)CC1)C1CCCCC1 | 0% (inactive) |
| CC(Cc1ccc(O)c(O)c1)C(C)Cc1ccc(O)c(O)c1 (stereo not given) | 0% (inactive) |
| COc1ccccc1OCc1ccc(C(=O)N2CCN(C(=O)c3ccco3)CC2)cc1 | 1% (inactive) |
| CCCCCn1c(CN2CCN(C)CC2)nc2c1c(=O)n(C)c(=O)n2C | 0% (inactive) |
| O=C(Nc1ccc(F)cc1)N(CCCN1CCOCC1)Cc1cc2cc3c(cc2[nH]c1=O)OCO3 | 6% (inactive) |
| CCN(CC)CCCNC(=O)c1nn(-c2ccc(OC)cc2OC)c(=O)c2ccccc12 | 0% (inactive) |
| CC(CCc1ccco1)NC(=O)Cn1ncc2c1-c1ccccc1OC2 (stereo not given) | 5% (inactive) |
| O=C(O)CCCc1nc(-c2ccccc2)no1 | 0% (inactive) |
| Nc1nnc(C(=O)c2ccccc2N)s1 | 0% (inactive) |
| CCOC(=O)N1CCN(C(=O)CSc2cc(C)nc3c(-c4ccccc4OC)c(C)nn23)CC1 | 0% (inactive) |
| CC(C)CN(C(=O)COC(=O)Cc1n[nH]c(=O)c2ccccc12)C1CCS(=O)(=O)C1 (stereo not given) | 2% (inactive) |
